# Measurements published in PubChem BioAssay AID686978 (National Center for Advancing Translational Sciences (NCATS), 2013).
# Among all 420,000 compounds or so, about 64,000 (15%) were called active. Not shown: some 27% with an inconclusive outcome. A selection follows. A number with no mark means an inactive call. Calls come from the whole dose curve; as a rule, active = well fitted inhibition curve with a large enough effect; inconclusive = small, poorly fitted or top-dose-only effect; inactive = flat fitted curve, though single readings scatter.
# Test: qHTS for Inhibitors of human tyrosyl-DNA phosphodiesterase 1 (TDP1): qHTS in cells in absence of CPT; note: nearly all actives have a fitted effect of over 55% in size
# Conditions: DT40 Tdp1-/- hTDP1 cells, no CPT, ATP luminescence, 48 h; activity change, negative = growth inhibition: at 46.2 µM (top of the series)
# Procedure, shortened: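 DT40 Tdp1-/-;hTDP1 cells, no CPT (DMSO vehicle only), 400 cells/well; compounds pin-transferred; ≥48 hr, 37 °C; CellTiter-Glo 30 min RT dark, luminescence read.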
# % is set by controls: 0 for no effect and ±100 for the full control effect; potency is the fitted concentration of half-maximal effect.
Compound,"activity change, negative = growth inhibition [%]",Potency
COc1ccc(OC)c(/C=C/C(=O)OCC(=O)Nc2ccc3c(c2)OCCO3)c1,,16.4 µM (active)
CCOC(=O)Cc1csc(NC(=O)C(C)(C)C)n1,-20.3,
N#Cc1cccc(-c2nc3cnc(N4CCNCC4)nc3n(C3CC3)c2=O)c1,,3.66 µM (active)
CCC(=O)/C(=C(/O)c1ccccc1)c1nc2ccccc2[nH]1,-0.407,
CC(C)=CCN1CCN(CCCc2ccccc2)CC1CCO (stereo unspecified),2.17,
COc1cc(C2C(C(=O)c3sc(C)nc3C)=C(O)C(=O)N2CCN(C)C)cc(OC)c1OC (stereo unspecified),9.07,
COc1ccc(OCc2ccc(-c3nc(C#N)c(N4CCN(c5ccccc5)CC4)o3)o2)cc1,-19,
Nc1nc(CSc2nnnn2-c2ccccc2)nc(Nc2ccccc2)n1,-11.6,
CCOC(=O)NC(=O)C(=CNc1cccc(OC)c1)C(=O)NC(=O)OCC,-8.39,
CC1CCN(c2ccc(S(=O)(=O)Nc3cc(C(=O)O)cc(C(=O)O)c3)cc2[N+](=O)[O-])CC1,4.27,
Cc1nn(-c2ccc(N3CCCCC3)nn2)c(C)c1CCC(=O)NCc1ccccc1F,-9.4,
CC(=O)c1cccc(NC(=S)N2CCCC2)c1,25.2,
CCn1c(/C=N/NC(=O)c2ccc(OC)cc2)nc2ccccc21,,16.4 µM (active)
CCOC(=O)C1=C(CN2CCc3ccccc32)NC(=O)NC1c1cc(C)ccc1C (stereo unspecified),,12.6 µM (active)
COCCCNC(=S)N(Cc1ccccc1)Cc1ccc(F)cc1,,inactive
O=C(COC(=O)c1ccco1)Nc1ccc(Cl)cn1,6.19,
COc1ccc(-c2csc(NC3OC(=O)c4ccccc43)n2)cc1 (stereo unspecified),,6.51 µM (active)
Cc1nc(Nc2ccccc2C)c2cnn(C)c2n1,-12.1,
Cc1ccc(F)cc1NC(=O)c1cccc(N(C)C)c1,-1.61,
COc1ccc2cc(C(=O)O)n(CC(=O)c3ccccc3)c2c1,12.2,
CCCCCCCC1(C)NC(=O)N(CC(=O)Nc2cc(C)on2)C1=O (stereo unspecified),-2.67,
COc1cccc(N2C(=O)C3CCCN3C2c2ccc(F)cc2)c1 (stereo unspecified),-16.8,
O=C(Cc1ccsc1)N1CCN(S(=O)(=O)c2cc(C(F)(F)F)cc(C(F)(F)F)c2)CC1,-13.1,
CCn1ccnc1CN1CCCC(C(=O)c2ccc3c4c(cccc24)CC3)C1 (stereo unspecified),,4.61 µM (active)
Cc1ccc(OC(=O)c2ccccc2C(=O)OCC(F)(F)C(F)F)cc1,-4.89,
Cc1noc(NS(=O)(=O)c2ccc(NC(=O)c3oc4ccc(F)cc4c3C)cc2)c1C,7.6,

Compound,"activity change, negative = growth inhibition [%]",Potency
CNS(=O)(=O)c1ccc2c(c1)[nH]c(=S)n2C,-31.1,
CCCC[C@H]1COCCS(=O)(=O)N1Cc1cccc(Cl)c1,-19.5,
O=C(CSc1ccc(-c2ccccc2)nn1)NCC1CCCO1 (stereo unspecified),-15.8,
O=C(CN1CCN(c2ncc(C(F)(F)F)cc2Cl)CC1)Nc1ccc2c(c1)OCO2,-4.82,
Cc1cc(N/N=C/c2ccccc2F)c2ccccc2n1,-12.4,
COc1ccc(S(=O)(=O)N2CCc3ccccc32)cc1C(=O)Nc1cc(S(C)(=O)=O)ccc1Cl,,4.61 µM (active)
COc1cccc(CNC(=O)Cn2ncn3c(cc4ccccc43)c2=O)c1,-13.4,
CC1CCN(C(=O)CCc2nnc3ccc(NCc4ccco4)nn23)CC1,-6.36,
COC(=O)c1ccc(CNC(=O)Cn2cc(C)c(=O)[nH]c2=O)cc1,-0.822,
Cc1cc(F)ccc1N1CCC(N2CCN(C)C(CCO)C2)CC1 (stereo unspecified),-12.5,
Cc1ccc(C)c(N2CCN(C(=O)CCc3c(C)nc4c(c3C)c(=O)n(C)c(=O)n4C)CC2)c1,-2.29,
CCn1ccnc1CN(C)Cc1nc(-c2ccc3c(c2)OCO3)no1,-24.4,
Cc1ccccc1C(=O)N1CCC(C(=O)Oc2ccc(C#N)cc2)CC1,3.44,
CC1Cc2ccccc2N1S(=O)(=O)c1ccc(Cl)nc1 (stereo unspecified),-14.7,
COc1ccc2nc(N3C(=O)C(O)=C(C(=O)c4ccco4)C3c3ccco3)sc2c1 (stereo unspecified),-10.9,
COC(=O)/C=C(\Oc1ccccc1)C1(O)CCCCC1,-6.36,
O=S(=O)(c1ccc2nc(NCc3ccccc3Cl)ccc2c1)N1CCCCC1,,10.3 µM (active)
COCCN(Cc1nc(-c2ccc(C(F)(F)F)cc2)no1)C(C)C,-23.7,
CC/C(O)=N\S(=O)(=O)c1ccc(N=NN(C)C)cc1,-6.75,
COc1ccc(N(CC(=O)Nc2cccc3ccccc23)S(C)(=O)=O)c(OC)c1,-24.1,
O=C(Nc1ccc2c(c1)CCC2)c1ccc(Br)s1,-21.1,
O=c1cc(CO)oc(C(Nc2cccc([N+](=O)[O-])c2)c2ccccn2)c1O (stereo unspecified),-2.19,
Cc1cc(=O)oc2c3c(cc(OCC(=O)NCCC(=O)N[C@@H](C)C(=O)O)c12)OC(C)(C)CC3,-2.86,
CCOc1ccc(N(CC)S(=O)(=O)N2CCCC(C(=O)NCc3ccc(SC)cc3)C2)cc1 (stereo unspecified),,20.6 µM (active)
NC(=O)C1CCN(C2OC(=O)c3ccccc32)CC1 (stereo unspecified),-8.31,
CCN(CC(=O)NCc1ccco1)S(=O)(=O)c1ccc(F)cc1,-12.4,

Compound,"activity change, negative = growth inhibition [%]",Potency
CCOC1=C2[C@H]([C@H]3C(=O)N(c4ccccc4)C(=O)[C@H]3C1)[C@@H](c1ccccc1)N(S(=O)(=O)c1ccc(C)cc1)[C@H]2c1ccccc1,-12.7,
Cc1ccc(S(=O)(=O)N2[C@@H](c3cccc(Cl)c3)C(C(=O)O)=CC[C@H]2c2ccc(Cl)c(Cl)c2)cc1,-23.6,
CCOC(=O)Cc1ncccc1C(=O)Nc1ccc(OC)cc1,-8.44,
CC(C)(C)n1nc2c(c1NC(=O)c1ccc(S(=O)(=O)N3CCCC3)cc1)CS(=O)C2 (stereo unspecified),-21.6,
NC(=O)Cc1ccc2sc(-c3ccccc3)nc2c1,-21.5,
CCOc1ccc(NC(=O)CN(C)C(=O)Cn2c(=O)cnc3ccccc32)cc1OCC,-27.1,
Cc1ccc(C2(C)NC(=O)N(CC(=O)Nc3ccccc3C(=O)N3CCCCC3)C2=O)cc1 (stereo unspecified),3.02,
Cc1ccccc1OCCC(=O)Nc1c(C)n(C)n(-c2ccccc2)c1=O,,inactive
Cc1cccc(NC(=S)Nc2ccc(Br)cc2)c1,,16.4 µM (active)
COc1ccc(-c2noc(COc3ccc(Cl)c(C)c3)n2)cc1,-29.5,
COc1cc(Cl)c(S(=O)(=O)n2cnc(C)c2)cc1Cl,-1.08,
CCOc1ccccc1-n1c(SCC(=O)NCc2ccco2)nnc1-c1ccncc1,-17.9,
CCOC(=O)c1sc(=S)n2c1[nH]c(=O)c1ccc(C(=O)OC)cc12,,5.8 µM (active)
NS(=O)(=O)c1ccc(CCNC(=O)NC2CCCCC2)cc1,1.16,
O=C(O)C(c1cccs1)C1(O)CCCCC1 (stereo unspecified),-1.75,
CN1CCCC(OC(=O)COc2ccc(Br)cc2)C1 (stereo unspecified),6.51,
CC[C@@H](C)[C@H](NC(=O)CCc1c(C)c2cc3c4c(oc3c(C)c2oc1=O)CCCC4)C(=O)O,-7.86,
Cc1ccc(C2=CSC3=NS(=O)(=O)CCN23)cc1C,-17.4,
CC1CCCN(Cc2c(O)ccc3c(=O)c(Oc4ccc(C(C)(C)C)cc4)c(C(F)(F)F)oc23)C1 (stereo unspecified),-17.9,
CCOc1ccc(C(=O)Nc2ccncc2)cc1,,18.4 µM (active)
Cc1cc(C)nc(N(C#N)CC(=O)Nc2ccccc2)n1,-24.2,
CN(C)/C=C(\C#N)C(=O)c1cccnc1Oc1ccc(F)cc1F,-1.4,
Cc1nnc(N(Cc2ccco2)C(=O)c2ccno2)s1,-13.2,
COCCSc1nnc(NC(=O)CCS(=O)(=O)Cc2ccccc2)s1,-12.4,
COc1ccc(NC(=O)C2COc3ccccc3O2)cc1 (stereo unspecified),-5.89,
COC(=O)c1cc(C(=O)NC(C)C2CC3CCC2C3)cc([N+](=O)[O-])c1 (stereo unspecified),,20.6 µM (active)

Compound,"activity change, negative = growth inhibition [%]",Potency
CC1(C(=O)NS(=O)(=O)c2cccc(OC(F)F)c2)CCN1C(=O)C1CC1 (stereo unspecified),2.72,
CCC(C(=O)Nc1cccc(-c2nc3cccnc3s2)c1C)c1ccccc1 (stereo unspecified),,20.6 µM (active)
CC1(C(=O)NCc2ccccc2)CN(S(C)(=O)=O)CC(=O)N1CC(F)(F)F (stereo unspecified),-11.4,
Cc1ccnc(NS(=O)(=O)c2ccc(NC(=O)c3oc4ccc(F)cc4c3C)cc2)n1,16.5,
O=C1CCCC(O)=C1C=NCCc1ccccc1,-2.41,
Cc1ccc(OCCOc2cccc(/C=N/NC(N)=O)c2)cc1,9.86,
Cc1cc(/C=C2/SC(=O)N(CC(=O)N3CCCC3)C2=O)c(C)n1C,-8.02,
CCOC(=O)[C@]12CCC=C1N(Cc1ccccc1)C(=O)[C@H](CC(=O)N1CCCC1)C2,-25.7,
Cc1ccc(OC(=O)c2cc3ccccc3o2)cc1,-2.8,
COc1ccc2c(c1)C(=C(C#N)C#N)C(=O)N2CCc1ccccc1,,14.6 µM (active)
CCOn1c(SC(C)C)nc2ccccc2c1=O,-21.4,
Cn1nccc1C(=O)NCC1CCC2(CCN(Cc3c(O)ccc4ccccc34)CC2)O1 (stereo unspecified),-21.7,
Cc1cn(C)c(CC(=O)NCc2ccc(Cl)cc2)c1C(=O)O,10.2,
CCN(CC)S(=O)(=O)c1cccc(C(=O)NCC(=O)OCC(=O)NCc2ccccc2)c1,-25.2,
CC(=O)Nc1ccc(S(=O)(=O)N(C)c2nc3ccccc3nc2Cl)cc1,,23.1 µM (active)
Cc1ccc2[nH]c(=O)c(CN(C)S(=O)(=O)c3cccc4nonc34)cc2c1,4.78,
O=C(Cc1cc(=O)[nH][nH]1)N/N=C/c1ccccc1[N+](=O)[O-],-17.3,
CCOc1ccc(CN2CCN(Cc3c[nH]c4ccccc34)CC2)cc1,,5.8 µM (active)
S=c1[nH]nc(-c2ccccc2)n1/N=C/c1c[nH]c2ccccc12,,6.51 µM (active)
FC(F)(F)Oc1ccc(-c2cn3cccnc3n2)cc1,-19,
COc1ccc(OCCCON2C(=O)c3ccccc3C2=O)cc1,-0.348,
Cc1cnc(CNc2cc(-c3c(C)noc3C)ncn2)cn1,-11.7,
COc1ccc(NC(=O)C2CCC(CNc3c(N4CCCCC4)c(=O)c3=O)CC2)c(OC)c1 (stereo unspecified),-15.1,
